Cycloheximide cs: counter-screen hit for Shiga toxin inhibitors, cycloheximide. cell reporter, cycloheximide protein synthesis inhibition counterscreen. max response, %. actives 12% (n = 300,000). AID 2314; in the data active means max response mostly above about 13%, no sharp cut-off; inactive means mostly below about 14%; further: read at 38.3 µM for the half of the compounds with a filed dose; 0% is about no effect
Shiga toxin inh: Shiga toxin inhibition. Vero cells, Shiga toxin protein synthesis inhibition reporter. inhibition, % at 38.7 µM. actives 9.2% (n = 290,000); in the data active means inhibition mostly above about 28%, no sharp cut-off; inactive means mostly below about 43%; further: 0% is about no effect
Pf growth 96h: P. falciparum growth inhibition at 96 hours. P. falciparum luciferase reporter growth, 96 h. Potency, µM (doses to about 28.7 µM), inactives show at the highest dose activity change, negative = inhibition, most hits filed as inhibitors. actives 6.9% (n = 320,000); further: potency means the concentration at half of the fitted maximal effect; on the % scale 0 is the no-effect control and ±100 the full control effect
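Two-generation exposure (96 h) targets delayed-death phenotype. Reporter parasites carrying integrated firefly luciferase, in red cells at 2% hematocrit and 0.05% parasitemia final, kept at 37 C, 5% CO2; luminescence loss indicates inhibition.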
LmPK inhibitor: LmPK (Leishmania mexicana) enzyme inhibition. Potency, µM (titrated, usually from 57.5 µM), inactives show at the top dose activity change, negative = inhibition, actives largely listed as inhibitors. purified LmPK, Kinase-Glo ATP luminescence, 1 h. Q27686. actives 0.37% (n = 290,000); further: potency means the concentration at half of the fitted maximal effect; on the % scale 0 is the no-effect control and ±100 the full control effect
Target sequence (Q27686 whole entry, looked up): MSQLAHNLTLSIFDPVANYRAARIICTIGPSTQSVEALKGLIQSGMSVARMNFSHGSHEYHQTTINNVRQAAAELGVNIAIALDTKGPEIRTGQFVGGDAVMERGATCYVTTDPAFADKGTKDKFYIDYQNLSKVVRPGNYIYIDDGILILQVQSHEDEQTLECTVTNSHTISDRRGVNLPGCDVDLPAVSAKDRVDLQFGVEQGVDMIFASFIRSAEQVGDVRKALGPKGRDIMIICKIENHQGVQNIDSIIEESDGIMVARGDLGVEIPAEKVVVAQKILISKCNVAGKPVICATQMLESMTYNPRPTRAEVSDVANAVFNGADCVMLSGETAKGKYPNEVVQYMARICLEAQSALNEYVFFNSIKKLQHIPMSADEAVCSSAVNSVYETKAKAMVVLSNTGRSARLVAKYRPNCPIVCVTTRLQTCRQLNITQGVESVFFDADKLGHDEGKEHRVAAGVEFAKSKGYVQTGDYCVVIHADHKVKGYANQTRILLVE
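0.1 nM LmPK, 0.5 mM PEP, 0.1 mM ADP; 50 mM imidazole pH 7.2, 7 mM MgCl2, 50 mM KCl; 1 h RT. Kinase-Glo luminescence readout, normalized to no-enzyme (full inhibition) and uninhibited wells.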
Pf growth 48h: inhibits P. falciparum growth in the first generation, 48 h; P. falciparum luciferase growth in erythrocytes, 48 h; Potency, µM (doses to about 28.7 µM), inactives show at the top dose activity change, negative = inhibition, usual class: inhibitors; actives 5.9% (n = 310,000); further: potency means the concentration at half of the fitted maximal effect; on the % scale 0 is the no-effect control and ±100 the full control effect
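Read-out is firefly luciferase luminescence from an integrated reporter in P. falciparum, so falling signal marks reduced parasite growth. Infected erythrocytes were at 2% hematocrit and 0.1% parasitemia (final) in Albumax-supplemented RPMI 1640.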
An asterisk follows results filed as active; i = inactive; u = inconclusive; x = no result given; [ ] = remark or other dose. Most compounds without a hit are left out; they make up all but 22% or so of the library. Unless noted, the call rests on the fitted dose curve; in most records, active means well fitted inhibition curve with a large enough effect; inconclusive means small, poorly fitted or top-dose-only effect, or another doubt; inactive means no such curve, though single readings can be large or run the other way.

SMILES | Cycloheximide cs | Shiga toxin inh | Pf growth 96h | LmPK inhibitor | Pf growth 48h
CN1CCN(NC(=O)c2cc(-c3ccc(Cl)s3)nc3ccccc23)CC1 | -3 | 15 | 13% | -2% | -23%
Cc1ccc(-c2nnc(N3CCCCC3)c3ccccc23)cc1 | -2 | 18 | -25% | 0% | u
CCOC(=O)N1CCN(C(=O)CN(c2ccccc2OC)S(=O)(=O)c2ccc(C)cc2)CC1 | 3 | -24 | 12µM* | -1% | u
COc1ccc(CN2CCC(CO)(CCOc3ccccc3)CC2)c(OC)c1C | -3 | -12 | -6% | -2% | 3.7µM*
COC(=O)CN1C(=S)N(c2ccc(OC)cc2)C(=O)/C1=C/c1ccc(OC)cc1 | 6 | -14 | -1% | 3% | 12µM*
COc1ccc(OC)c(NC(=O)CSc2ccc3nnc(-c4ccccn4)n3n2)c1 | -2 | -2 | u | -1% | u
CC1CCN(C(=O)CSc2nc3ncccc3[nH]2)CC1 | 20* | 28 | 26% | 8% | 13%
Cc1ccc(N2C(=O)CC(N(O)C3CC(=O)N(c4ccc(C)cc4)C3=O)C2=O)cc1 (stereo not given) | 0 | 36 | 26% | 6% | 9%
Cc1cc(Cl)c(S(=O)(=O)N2CCCC2)cc1OCC(=O)NC1CCCCC1 | -3 | -13 | 0.083µM* | 4% | x
COc1cccc(NC(=O)COC(=O)CNC(=O)C2CCCCC2)c1 | x | x | 49% | x | 45%
CCOC(=O)CC(NC(=O)c1ccco1)c1ccc(OC)cc1 (stereo not given) | 2 | 21 | 273% | -4% | -11%
COc1ccc(CCNc2oc(-c3ccco3)nc2C#N)cc1 | 10 | 16 | u | -3% | u
COC(=O)C1=C(C(=O)OC)[C@@H]2N(C)c3ccc(OC)cc3[C@@]23C[C@@H](C(=O)OC)N(S(=O)(=O)c2ccc(Br)cc2)C3=N1 | x | x | x | -2%[11.5 µM] | x
O=C(NCCN1CCOCC1)c1ccc(NS(=O)(=O)c2ccccc2)cc1 | -1 | -12 | -13% | -3% | 2%
CC1C(=O)NN=C1C(=O)N/N=C/c1ccco1 (stereo not given) | 53* | 48* | u | u | 53%
O=C(Nc1ccc(NC(=O)c2ccco2)cc1)c1ccc2c(c1)OCO2 | 1 | 12 | -16% | -17% | x
CCOc1nc(-c2ccccc2)ccc1-c1noc(-c2ccncc2)n1 | 2 | 9 | 23% | 3% | -13%
Cn1c(-c2ccccc2)cc2c3no[n+]([O-])c3ccc21 | 27* | 68* | 53% | 5% | 42%
COc1cc(NC(=O)c2ccccc2)cc(OC)c1 | 30* | 48 | x | -20% | i
COC(=O)[C@H]1CN(C(=O)c2ccccc2)C(=O)N1 | -1 | 8 | 30% | 0% | 17%
Clc1ccc(Oc2nc3c(Cl)cccc3s2)cc1Cl | -3 | -4 | 45% | 0% | -8%
CCSc1nnc(NC(=O)C2Cc3ccccc3CN2S(=O)(=O)CC)s1 (stereo not given) | 30* | 30 | 13µM* | 3% | -7%
Cc1cc(C=O)c(C)n1-c1ccc2c(c1)OCO2 | 1 | -3 | 3.7µM* | 5% | 0%
COC(=O)COc1ccc2c(c1)O/C(=C\c1cccc([N+](=O)[O-])c1)C2=O | -4 | -3 | 11% | 1% | 12%
Cc1cc([N+](=O)[O-])ccc1NC(=O)CN1C2CCC1CC(NC(=O)NC13CC4CC(CC(C4)C1)C3)C2 (stereo not given) | -4 | -7 | 23% | 5% | 10µM*
SMILES | Cycloheximide cs | Shiga toxin inh | Pf growth 96h | LmPK inhibitor | Pf growth 48h
C=CCn1cccc(C(=O)Nc2ccc(F)cc2)c1=O | 39* | 63* | 98% | -2% | 100%
Cc1ccccc1NS(=O)(=O)c1ccc2[nH]c(=O)[nH]c2c1 | -3 | -14 | 1% | -6% | 2%
Cc1cc(-c2csc(NC(=O)c3cccc(S(=O)(=O)N(C)C)c3)n2)c(C)n1-c1ccccc1 | 9 | 39* | 12µM* | 0% | 8.3µM*
CNc1nc(-c2ccccc2)nnc1C(F)(F)F | 14 | 12 | 6% | -1% | 18%
CC(C)CCC[C@@H](C)[C@@H]1CC[C@H]2C3=CC=C4CC(O)CC[C@]4(C)[C@H]3CC[C@@]21C (stereo not given in full) | -4 | 17 | x | x | x
COc1cccc(NC(=O)N2CCN(C(=O)C(Cc3ccc(OC)c(OC)c3)NC(C)=O)CC2)c1 (stereo not given) | -2 | 3 | 40% | 2% | -3%
CCC(=O)N(CCc1ccccc1)Cc1cc2cc(OC)ccc2[nH]c1=O | -5 | 0 | -8% | 5% | 2.1µM*
C=CCNC(=O)c1onc(CSc2cccc(OC)c2)c1C(=O)NCC=C | -8 | -5 | 46% | 9% | u
CCCCCc1c(O)c2ccccc2[nH]c1=O | 4 | -12 | -17% | -4% | 11%
CC(C)(CNC(=O)c1ccccc1NS(C)(=O)=O)N1CCCCC1 | -1 | 5 | 34% | -1% | 31%
CCn1cc(S(=O)(=O)NCc2ccc3c(c2)OCO3)cn1 | -1 | -9 | 12µM* | -9% | 22%
O=C(O)CN1C(=O)/C(=C/c2ccccc2Cl)Oc2ccccc21 | -3 | -13 | 20% | 0% | 4%
O=C(Nc1ccc(N2CCN(C(=O)c3ccco3)CC2)c(Cl)c1)c1cccs1 | 22* | 29* | x | 0% | 5.2µM*
O=C(N/N=C/c1ccco1)c1cc(C2CC2)[nH]n1 | 35* | 118* | 78% | -28% | 90%
CCOc1ccc2c(c1)C(c1ccc(C)o1)=NNC(c1ccncc1)=N2 | 9 | -11 | 3% | -6% | 1.5µM*
CC(C)Cc1nc(N2CCNCC2)c(C#N)c2c1CCC2 | -1 | -2 | -2% | 1% | u
CC(=O)Nc1cccc(Cn2cccn2)c1 | -1 | 6 | 13µM* | -1% | 6%
C#CCn1c(=NC(=O)c2ccco2)sc2cccc(Cl)c21 | 13* | 24 | 15% | 9% | 19%
COc1cc(CNCCc2ccc(S(N)(=O)=O)cc2)ccc1OCC(=O)N1CCCCC1 | -3 | -12 | 4.1µM* | -9% | 5%
Cc1ccccc1OCC(O)Cn1nnc2ccccc21 (stereo not given) | 50* | 79* | u | 1% | 50%
c1ccc(CN2CCN(c3nc(-c4ccccc4)nc4ccccc34)CC2)cc1 | 6 | -16 | x | 3% | 3.3µM*
COc1ccc(-c2cc3nc(-c4ccccc4)cc(N4CCC5(CC4)OCCO5)n3n2)cc1 | -2 | -8 | 50% | 12% | x
Cc1cn(C(=O)c2ccccc2)c(=S)n1-c1ccc(Br)cc1 | -2 | 6 | -11% | 1% | u
CCN1C(=O)[C@H]2[C@@H](c3ccc(-c4ccc(OC)cc4)cc3)N3CCC[C@@]3(C(=O)OC)[C@H]2C1=O | x | x | u | x | 13µM*
Cc1cc(C(=O)COc2ccccc2Cl)c(C)n1-c1ccc2c(c1)OCO2 | 53* | 93* | 8.3µM* | -6% | u
CC(C)c1ccc(NC(=O)c2cc(Br)ccc2Br)cc1 | 43* | 60* | u | -5% | -13%
COc1ccc(Cc2n[nH]c(=S)o2)cc1 | -3 | -4 | u | 1% | -8%
C=CCNC(=O)c1ccc2c(=O)n(Cc3ccccc3OC)c(=S)[nH]c2c1 | 9 | -6 | 22% | -1% | 3.3µM*
COc1ccc(CSCC(=O)Nc2ccccc2)cc1[N+](=O)[O-] | -3 | -9 | 59% | -8% | 18%
